High-throughput results from PubChem BioAssay.
Most compounds without a hit are left out; they make up all but 2.4% or so of the library.
Rango-impB inh = qHTS Assay for Inhibitors of Rango (Ran-regulated importin-beta cargo) - Importin beta complex formation | Importin subunit beta-1 (Homo sapiens), Q14974 | Rango CFP/YFP FRET sensor + importin beta, 45 min | AID 540263, 2011 | 0.031% of 340,000 active | Potency, µM (series often up to 92.2 µM), without a hit: at the highest dose inhibition of complex formation; calls by dose curve;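 further: 0% = DMSO wells and 100% = buffer wells lacking importin beta; nearly all actives have a fitted effect of over 15% in size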
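Inhibition scored from the CFP 486 nm/YFP 530 nm FRET ratio 45 min after adding 0.125 microM importin beta to 50 nM Rango biosensor preincubated 5 min with compound (room temperature, PBS with DTT, Tween-20, BSA). No-importin wells as positive control.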
PGK inhibitor = qHTS Assay to Find Inhibitors of Phosphoglycerate Kinase. PGK/GAPDH coupled, Kinase-Glo luminescence, 60 min. Potency, µM (titrated, usually from 57.5 µM), for the others: at the top dose activity change, negative = inhibition, most hits filed as inhibitors. 0.043% of 380,000 active; further: on the % scale 0 is the no-effect control and ±100 the full control effect; nearly all actives have a fitted effect of over 60% in size
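Luminescent ATP detection (Kinase-Glo Plus) follows a 60-minute room-temperature incubation, with wells lacking PGK as controls. Buffer: 100 mM TEA (pH 7.6), 5 mM MgCl2, 0.01% Tween-20. Coupling enzyme GAPDH (100 nM final) supplies unstable 1,3-BPG in-well.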
ELG1 repair inh = qHTS screen for small molecules that inhibit ELG1-dependent DNA repair in human embryonic kidney (HEK293T) cells expressing luciferase-tagged ELG1; 2.3% of 330,000 active; HEK293T ELG1-luciferase reporter, luminescence, 16 h; DNA damage induced by 5-fluorouridine; Potency, µM (series often up to 46.1 µM), for the others: at the top dose activity change, negative = inhibition, most hits filed as inhibitors; AID 504467, 2011; further: on the % scale 0 is the no-effect control and ±100 the full control effect; nearly all actives have a fitted effect of over 55% in size
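DMSO vehicle served as the neutral condition. Each well held 2,000 cells given 5-fluorouridine plus compound; after 16 hr at 37 °C/5% CO2, ONE-Glo was added and luciferase measured 30 min later.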
PKM2 act = qHTS Assay for Activators of Human Muscle isoform 2 Pyruvate Kinase. Potency, µM (top dose mostly 57.5 µM), for inactives: at the top dose activation, usual class: activators. purified PKM2, Kinase-Glo ATP luminescence, activation; response scale: 0% is enzyme alone, no compound. 0.34% of 260,000 active; further: on the % scale 0 is the no-effect control and ±100 the full control effect; nearly all actives have a fitted effect of over 55% in size
Target sequence (P14618 whole entry, looked up, canonical isoform): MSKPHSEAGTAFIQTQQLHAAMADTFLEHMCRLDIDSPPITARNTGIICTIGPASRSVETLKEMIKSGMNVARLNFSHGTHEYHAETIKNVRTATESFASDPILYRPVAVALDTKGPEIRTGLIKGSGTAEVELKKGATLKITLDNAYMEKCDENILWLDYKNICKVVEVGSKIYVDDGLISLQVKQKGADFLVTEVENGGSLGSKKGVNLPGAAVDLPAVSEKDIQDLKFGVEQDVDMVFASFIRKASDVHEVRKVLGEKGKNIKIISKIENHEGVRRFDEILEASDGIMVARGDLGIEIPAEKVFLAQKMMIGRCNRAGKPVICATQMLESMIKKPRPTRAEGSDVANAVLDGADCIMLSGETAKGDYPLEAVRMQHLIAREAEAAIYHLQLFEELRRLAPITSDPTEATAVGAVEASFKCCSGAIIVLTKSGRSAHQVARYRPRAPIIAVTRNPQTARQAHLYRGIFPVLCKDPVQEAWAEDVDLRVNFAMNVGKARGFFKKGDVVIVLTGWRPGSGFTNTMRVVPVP
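hPK-M2, >95% pure; 0.1 mM ADP / 0.5 mM PEP final; imidazole pH7.2 buffer w/ 7 mM MgCl2, 50 mM KCl; 1 h RT; Kinase-Glo lum. Intermediate enzyme activity for dual inhibitor/activator qHTS.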
Rango release inh = qHTS Assay for Inhibitors of RanGTP induced Rango (Ran-regulated importin-beta cargo) - Importin beta complex dissociation | Biochemical FRET Rango-importin beta, RanGTP-induced dissociation | Potency, µM (highest dose often 46.1 µM), for inactives: top-dose activity change, negative = inhibition | 0.071% of 340,000 active; calls by dose curve; further: % of control where 0% means no effect; nearly all actives have a fitted effect of over 45% in size
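Rango FRET biosensor (snurportin-1 IBB flanked by N-terminal EYFP and C-terminal CFP10) at 0.1 uM, with 0.25 uM importin beta in PBS, 1mM DTT, 0.02% Tween-20, 0.1% BSA. 0.6 uM Ran, 2mM GTP and 0.2 uM RCC1 were then added for 45 min at room temperature. Inhibition read as loss of FRET rise.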
Tb PFK inh = qHTS Assay to Find Inhibitors of T. brucei phosphofructokinase; T. brucei PFK, ADP-Glo luminescence; Potency, µM (titrated, usually from 57.5 µM), inactives show at the top dose activity, negative = inhibition, most hits filed as inhibitors; 0.17% of 330,000 active; AID 485367, 2010;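 further: 0% = uninhibited 1x PFK enzyme wells and -100% = no-enzyme wells; nearly all actives have a fitted effect of over 60% in size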
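Luminescent ADP detection (ADP-Glo, two-step: ATP depletion then ADP-to-ATP conversion for luciferase) reported PFK activity after 45 min room-temperature reaction of 1.25 nM enzyme with 0.5 mM F6P and 0.1 mM ATP at pH 8.0.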
* hit, by the source's call; i = inactive; ? = inconclusive; / = no result shown. Unless noted, the call rests on the fitted dose curve; in most records, active means well fitted curve in the direction sought with a large enough effect; inconclusive means small, poorly fitted or top-dose-only effect, or another doubt; inactive means no such curve, though single readings can be large; an effect the other way counts as inactive or inconclusive. Potency means the concentration at half of the fitted maximal effect.

SMILES	Rango-impB inh	PGK inhibitor	ELG1 repair inh	PKM2 act	Rango release inh	Tb PFK inh
CC(=O)Nc1ccc(NC(=O)c2cc(-c3ccccc3)nc3ccccc23)cc1	-1.9%	3.0%	?	0.0%	-8.5%	-3.7%
Cc1c(C(=O)NCc2cccnc2)oc2ccc(S(=O)(=O)N3CC(C)CC(C)C3)cc12 (stereo not drawn)	5.9%	-7.2%	-5.8%	5.5%	-12.6%	-7.2%
CCOC(=O)C1C(C(=O)OC)=C(c2ccc(F)cc2)c2ccccc2N1S(=O)(=O)C(F)(F)F (stereo not drawn)	-0.9%	-8.7%	?	/	1.4%	-1.5%
Cc1ccc(NS(=O)(=O)c2ccc(C(=O)N3CCN(c4ncccn4)CC3)cc2)cc1	0.4%	-5.2%	5.8µM*	-3.7%	-0.2%	0.3%
NC(=O)CC(NC(=O)c1cccc(Br)c1)c1ccc(NCCN2CCOCC2)c([N+](=O)[O-])c1 (stereo not drawn)	/	/	6.7%	7.7%	/	20.7%
COc1ccc(NC(=O)Cn2c(=O)oc3cc(S(=O)(=O)N4CCCCCC4)ccc32)cc1OC	/	0.0%	/	/	/	/
CC(=O)c1ccc(Oc2ncnc3sccc23)cc1	-7.0%	-8.7%	?	-3.7%	-5.8%	-1.7%
CCOC(=O)c1[nH]c(CN2CCN(c3ccc(OC)cc3)CC2)c(C(=O)OCC)c1C	-4.0%	-8.4%	18.3µM*	/	1.3%	-0.5%
Cc1ccc(S(=O)(=O)N2[C@@H](c3ccc(C(C)(C)C)cc3)C(C(=O)O)=CC[C@H]2c2ccc(C(C)C)cc2)cc1	0.7%	?	16.4µM*	/	-0.6%	-8.5%
O=C(NCCc1nc2ccccc2n1Cc1ccccc1F)c1ccc(F)cc1	/	5.0%	/	/	/	/
COc1cccc(/C=N/NC(=O)c2[nH]c(C)c(C(=O)N/N=C/c3cccc(OC)c3)c2C)c1	?	-8.3%	20.6µM*	0.9%	0.6%	4.1%
CC(=O)N1CCN(c2ccc(NC(=O)c3ccco3)cc2Cl)CC1	1.0%	2.5%	?	-1.2%	-2.7%	0.4%
CCOc1ccc(-c2nc(S(=O)(=O)c3ccccc3)c(NC)o2)cc1	-0.3%	4.3%	0.0%	-11.8%	12.5%	-2.1%
Cc1ccc2nc(/C(C#N)=C\c3ccc(N4CCOCC4)o3)[nH]c2c1	?	-1.1%	?	-1.5%	?	-2.8%
Cn1c(CCNC(=O)c2ccco2)nc2cc(NS(=O)(=O)c3ccc(Cl)cc3)ccc21	-4.5%	2.0%	?	15.8µM*	-11.0%	0.6%
CN(C(=O)c1cc(S(=O)(=O)N2CCOCC2)cs1)c1ccccc1	2.8%	-8.7%	4.4%	-1.2%	7.3%	2.3%
COc1ccc(C2CCCN2C(=S)Nc2ccc(C)c(C)c2)cc1OC (stereo not drawn)	2.3%	-6.9%	25.9µM*	0.2%	22.4%	-1.2%
COC(=O)c1[nH]c2ccc(C)cc2c1NC(=O)CN1CCN(Cc2ccccc2)CC1	0.3%	10.7%	8.2µM*	-2.6%	12.4%	-0.3%
CCN(C(=O)COC(=O)/C=C/c1cccc(Br)c1)C1CCS(=O)(=O)C1 (stereo not drawn)	1.9%	-2.8%	-24.4%	-0.8%	10.3%	-2.4%
CCC(Sc1nc(C)cc(C)n1)C(=O)Nc1nccs1 (stereo not drawn)	3.1%	3.1%	18.3µM*	-0.7%	?	-7.6%
N#C/C(=C\c1cccnc1)C(=O)Nc1cccc(Cl)c1	?	-6.3%	-7.4%	5.62µM*	16.0%	-10.0%
O=c1c2oc3ccccc3c2ncn1Cc1ccc(Br)cc1	/	-0.7%	/	/	/	/
COc1ccc(CCN2CC(C#N)=C3c4cc(OC)c(OC)cc4CCN3C2)cc1OC	?	-2.4%	20.6µM*	-0.9%	-2.6%	-1.4%
CCOc1ccc(-n2nc3ccc(N)cc3n2)cc1	?	-9.1%	?	?	5.17µM*	1.9%
Clc1ccc(-c2ccc(/C=N/Nc3cc(N4CCOCC4)nc(N4CCOCC4)n3)o2)cc1	?	-4.7%	5.8µM*	17.6%	?	-0.4%
SMILES	Rango-impB inh	PGK inhibitor	ELG1 repair inh	PKM2 act	Rango release inh	Tb PFK inh
O=C(Nc1nccs1)c1cccc(NC(=O)c2ccco2)c1	2.1%	-7.6%	23.1µM*	5.9%	1.2%	-6.6%
Cc1cc(C)cc(N(C(=O)CNC(=O)c2ccco2)C(C(=O)NC2CCCCC2)c2ccncc2)c1 (stereo not drawn)	2.5%	-1.1%	2.3%	/	1.6%	1.9%
Cc1nc2ccc(NC(=O)c3ccc(S(=O)(=O)N4CCOCC4)cc3)cc2s1	2.4%	1.5%	9.2µM*	-16.8%	1.2%	-3.9%
CCOC(=O)c1c(C)nc2sc3c(=O)n(-c4ccc(OC)cc4)nnc3c2c1-c1ccc(OC)cc1	-1.0%	-0.5%	?	-4.4%	-0.1%	-6.0%
O=C(Nc1cccc(S(=O)(=O)NCc2ccco2)c1)c1cc(-c2ccccc2)nc2ccccc12	-1.8%	i	20.6µM*	-1.0%	-0.5%	1.7%
CCOC(=O)C1CCN(C(=O)CSc2n[nH]c(-c3ccc(OC)cc3)n2)CC1	/	-0.3%	/	/	/	/
Cn1c(=O)oc2cc(S(=O)(=O)N3CCCC(C(=O)NCc4ccc(F)cc4)C3)ccc21 (stereo not drawn)	/	7.8%	/	/	/	/
Cn1c(=O)n(C)c2cc(NC(=O)c3ccccc3[N+](=O)[O-])c(Br)cc21	-0.2%	-8.2%	0.0%	7.94µM*	2.2%	4.3%
O=C(NCCN1CCN(C(=O)c2c(F)cccc2F)CC1)C(=O)Nc1ccc(Cl)cc1	3.7%	-3.9%	7.3µM*	0.2%	-7.4%	0.6%
C=CCNc1nc(N)c(C(=C(C#N)C#N)c2ccc(Br)cc2)s1	?	-10.9%	18.4µM*	0.1%	?	-2.6%
COc1cc2c(C(=O)Nc3ccc4c(c3)OCO4)cn(CC(C)C)c(=O)c2cc1OC	/	/	9.2µM*	8.4%	/	2.0%
CCOC(=O)c1sc(NC(=O)c2ccoc2C)c(C(N)=O)c1C	-1.6%	-0.9%	8.2µM*	-2.0%	-7.9%	1.8%
Nc1ccc(N2CCN(c3ncc(C(F)(F)F)cc3Cl)CC2)c(C(F)(F)F)c1	/	-2.5%	/	/	/	/
Cc1ccc2[nH]c(=O)c3cc(C(=O)N4CCN(c5ccccc5)CC4)sc3c2c1	/	-8.9%	/	/	/	/
CCCCCCCCCn1ccc(=N)cc1	-1.1%	i	0.411µM*	-2.4%	12.1%	3.8%
CCCCCn1c(=O)[nH]c2cc(C(=O)Nc3ccc(OC)c(OC)c3)ccc2c1=O	/	-9.8%	/	/	/	/
